Experimental data reported in article PMC4336329 (PLoS ONE, 2015).
In all, about 310,000 compounds went through this assay and about 14,000 (4.5%) showed an effect of 50% or more. The effect is printed as a negative number. For the sample, strong results were picked, then their nearest neighbours and some compounds at random.

target: human ether-à-go-go-related gene (hERG) potassium channel (human, UniProt Q12809); test: primary screen, population patch clamp on CHO cells stably expressing hERG; higher = less effect of the substance
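Also: peak tail current of the secondary pulse compared with the same well before compound.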

Chain of human ether-à-go-go-related gene (hERG) potassium channel (Q12809 whole entry, looked up): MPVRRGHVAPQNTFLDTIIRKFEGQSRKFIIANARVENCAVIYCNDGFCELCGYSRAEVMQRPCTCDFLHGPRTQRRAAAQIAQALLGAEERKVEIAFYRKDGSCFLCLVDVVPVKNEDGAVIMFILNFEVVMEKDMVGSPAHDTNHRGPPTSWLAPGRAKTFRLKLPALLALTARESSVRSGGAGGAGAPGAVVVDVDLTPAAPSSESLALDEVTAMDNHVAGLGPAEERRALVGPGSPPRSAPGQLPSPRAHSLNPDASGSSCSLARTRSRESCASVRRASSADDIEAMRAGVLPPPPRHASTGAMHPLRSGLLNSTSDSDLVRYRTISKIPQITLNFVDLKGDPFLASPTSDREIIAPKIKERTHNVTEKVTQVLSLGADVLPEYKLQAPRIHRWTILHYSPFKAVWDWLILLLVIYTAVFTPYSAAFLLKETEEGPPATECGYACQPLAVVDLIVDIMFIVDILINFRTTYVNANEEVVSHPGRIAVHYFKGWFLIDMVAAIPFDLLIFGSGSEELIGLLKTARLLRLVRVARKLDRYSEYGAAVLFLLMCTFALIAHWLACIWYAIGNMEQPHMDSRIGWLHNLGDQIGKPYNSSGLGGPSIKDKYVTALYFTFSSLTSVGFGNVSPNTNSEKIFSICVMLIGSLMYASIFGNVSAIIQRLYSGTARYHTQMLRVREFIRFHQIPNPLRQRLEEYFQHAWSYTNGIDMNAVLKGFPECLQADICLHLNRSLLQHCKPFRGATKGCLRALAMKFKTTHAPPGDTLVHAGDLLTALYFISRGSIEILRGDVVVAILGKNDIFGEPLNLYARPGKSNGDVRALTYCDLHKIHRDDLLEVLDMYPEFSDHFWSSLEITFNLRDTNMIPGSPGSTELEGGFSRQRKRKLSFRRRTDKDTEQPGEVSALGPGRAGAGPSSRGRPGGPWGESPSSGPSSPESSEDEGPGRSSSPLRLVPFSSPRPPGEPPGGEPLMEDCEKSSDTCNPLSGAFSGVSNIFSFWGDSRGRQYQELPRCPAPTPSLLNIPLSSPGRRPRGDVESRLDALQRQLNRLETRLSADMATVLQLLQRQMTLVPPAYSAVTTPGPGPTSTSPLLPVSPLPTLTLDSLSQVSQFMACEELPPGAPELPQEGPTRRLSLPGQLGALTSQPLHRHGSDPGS

| SMILES | hERG current change (%, negative = inhibition) at 10uM [%] |
| --- | --- |
| Cc1ccc(S(=O)(=O)N2CCOCC2)cc1NC(=O)CSc1ncccn1 | -4.68 |
| CC(C)CN(C(=O)COC(=O)c1cnccn1)c1c(N)n(Cc2ccccc2)c(=O)[nH]c1=O | 16.4 |
| O=C(Cc1ccccc1)NCC(=O)N1CCCCCC1 | 9.71 |
| O=C(CC1Sc2ccccc2NC1=O)OCc1cc(=O)oc2cc(O)ccc12 (stereo not drawn) | -51.7 |
| CN(c1ccc(OCC(=O)N2CCN(C/C=C/c3ccccc3)CC2)cc1)S(=O)(=O)c1cccs1.Cl | -30.6 |
| COc1ccc(C(=O)C2CCCN(Cc3ccsc3)C2)cc1OC (stereo not drawn) | -73.8 |
| Cc1[nH]c(C)c(S(=O)(=O)N2CCN(c3cccc(Cl)c3)CC2)c1C(=O)N1CCCC1 | -6.94 |
| O=C(CCCc1ccccc1)Nc1ccnn1C1CCN(Cc2ccc(Cl)cc2)CC1 | -74.8 |
| COc1ccc([N+](=O)[O-])cc1NC(=O)C1(c2ccc(OC)c(OC)c2)CCOCC1 | -14.4 |
| Cc1ccc(S(=O)(=O)Nc2cc(C(=O)NCCN(C)C)ccc2N2CCCCC2)cc1 | -36.8 |
| COc1ccc(C(=O)N/C(=C\c2ccc(OC)c(OC)c2)C(=O)N2CCCCC2)cc1 | 6.11 |
| COC(=O)c1nn(-c2ccc(OC)cc2)c(=O)cc1O | 16.9 |
| COc1ccc(CNC(=O)CN(Cc2ccc(C)cc2)S(=O)(=O)c2ccc(Cl)cc2)cc1 | -50.9 |
| CCOC(=O)C1CCN(C(=O)Cn2cnc3sc(C)c(S(=O)(=O)N4CCOCC4)c3c2=O)CC1 | -14 |
| Cc1ccc(C(=O)n2nc(-c3ccccc3)nc2NCc2ccco2)cc1 | 16 |
| N#Cc1ccc(OCCN2C(=O)NC3(CCSC3)C2=O)cc1 (stereo not drawn) | -57.2 |
| CCCCNC(=O)/C(C#N)=c1\s/c(=C\c2ccccc2OC(F)F)c(=O)n1CCCOC | 22.6 |
| Cn1cc(CN2CCC(n3nccc3NC(=O)CCc3ccccc3)CC2)cn1 | 16 |
| COc1ccc(Cl)cc1C(=O)Nc1ccncc1 | -26.2 |

| SMILES | hERG current change (%, negative = inhibition) at 10uM [%] |
| --- | --- |
| COc1ccc2nc(C)cc(N/N=C/c3ccc(F)cc3)c2c1 | 0.337 |
| Cc1cccc(S(=O)(=O)Nc2ccc(-n3c(C)nc4ccccc4c3=O)cc2)c1 | -55.9 |
| CCN(CC)CCN(C(=O)c1ccc(C(=O)c2ccccc2)cc1)c1nc2cc3c(cc2s1)OCO3.Cl | -43.8 |
| COc1ccc(-c2noc(CN3CCCCC3)n2)cc1OC | -1.49 |
| c1ccc(N2CCN(c3ncnc4c3oc3ccccc34)CC2)cc1 | 2.36 |
| COc1cccc(NC(=O)C2CCN(S(C)(=O)=O)CC2)c1 | -7.92 |
| COc1ccc(NC(=O)c2cccc(S(=O)(=O)N3CCCC3)c2)cc1OC | -4.78 |
| CCOC(=O)C1CCN(C(=O)c2ccc(OCC(=O)Nc3cccc(C(F)(F)F)c3)c(OC)c2)CC1 | -61.9 |
| CCOc1ccc(/C=N\NC(=O)c2c(C)nc3cc(C)ccn23)cc1 | -2.47 |
| O=C(O)Cc1cn(Cc2cccc(Cl)c2)c2ccccc12 | 12.6 |
| OCC(O)C1OC(Nc2ccc(Br)cc2)C(O)C1O (stereo not drawn) | 16.7 |
| Cc1c(C(=O)N2CCCCC2)nn(-c2ccc(Cl)cc2)c(=O)c1C#N | -17.5 |
| O=C(CNc1cccc([N+](=O)[O-])c1)N/N=C/c1ccc([N+](=O)[O-])o1 | -36 |
| COc1cccc(CCNC(=O)CC2C(=O)NCCN2CC(C)(C)C)c1 (stereo not drawn) | 15.8 |
| COc1ccccc1CN1CCCCCC1.O=C(O)C(=O)O | 11.5 |
| CCn1c2ccccc2c2cc(CNCc3ccc(OC)cc3OC)ccc21.O=C(O)C(=O)O | -76.2 |
| CCOc1ccccc1NC(=O)COC(=O)CC(C)(C)CC1=NS(=O)(=O)c2ccccc2N1 | -60.5 |
| O=C(CN(c1cccc([N+](=O)[O-])c1)S(=O)(=O)c1ccccc1)N1CCCCC1 | -24.8 |
| O=[N+]([O-])c1ccc(OCC(O)CN2CCN(c3ccccc3F)CC2)cc1 (stereo not drawn) | -75.3 |

| SMILES | hERG current change (%, negative = inhibition) at 10uM [%] |
| --- | --- |
| Cc1c(C(=O)N/N=C/c2ccccn2)nnn1-c1nonc1N | -15.6 |
| O=C(COC(=O)c1cc(-c2ccccc2)nc2ccccc12)NCC1CCCO1 (stereo not drawn) | -22.4 |
| O=C(CN1CCC(NC(=O)C2CC2)CC1)Nc1ccccc1[N+](=O)[O-] | 22.1 |
| CCOc1ccccc1C(=O)OCC(=O)NCC1CCCCC1 | -7.31 |
| Cn1nnnc1P(=O)(c1ccccc1)c1ccccc1 | 7.84 |
| Cn1cnc2c1c(=O)n(Cc1ccc(F)cc1Cl)c(=O)n2C | 5.82 |
| Cc1ccc2c(c1)c1c3n2CCN(CC(N)=O)C3CCC1 (stereo not drawn) | 25.6 |
| CCCCN(C(=O)c1ccc(S(=O)(=O)N2CCCC2)cc1)C1CCS(=O)(=O)C1 (stereo not drawn) | -0.0452 |
| Cc1cc(Cl)c(OCCCCNC(C)(C)C)c(Br)c1.O=C(O)C(=O)O | -40.7 |
| COC(=O)c1c(NC(=O)c2ccco2)sc2c1CC(C)(C)NC2(C)C | -21.2 |
| COc1nnc(-c2ccc(N3CCOCC3)c(NC(=O)c3ccc(C)cc3)c2)c2ccccc12 | -68.9 |
| N#CC1=C(N)N(c2ccccc2)C(c2cccc([N+](=O)[O-])c2)C1(C#N)C#N (stereo not drawn) | -29.6 |
| CCS(=O)(=O)N1Cc2ccccc2CC1C(=O)NCCc1c[nH]c2ccccc12 (stereo not drawn) | -0.595 |
| CCCNc1nc(Nc2ccc(C)cc2)nc(N2CCCC2)n1 | -30.6 |
| C=CCNC(=O)C(C(=O)OCC)C1CCCCC1 (stereo not drawn) | -53.3 |
| CNC(=S)N(Cc1cccs1)Cc1cc2ccc(OC)cc2[nH]c1=O | 6.44 |
| COc1ccc(CCNS(=O)(=O)c2cc(/C=C/C(=O)O)ccc2C)cc1OC | 8.58 |
| CCOC(=O)C1CCN(c2nc(-c3ccc(Br)cc3)nc3ccccc23)CC1 | -1.89 |
| CCc1ccc2oc(-c3cc(N=Cc4cccc(OC)c4O)ccc3O)nc2c1 | 24.3 |
